Source: PubChem BioAssay (NCI)
This is part of a sample that, as a whole, favours compounds with a hit. Of some 83,000 tested, about 20% had one in any assay.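 Single-concentration screen, 48 h exposure, 96-well plates. Endpoint: percent growth. Below 10 = active.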 Unmarked numbers belong to inactive results. Active and inactive are the calls of the source.

Key:
Experiment in all cases: NCI-60 one-dose screen, 48 h (100 = growth as untreated, 0 = no growth, -100 = all killed)
Conditions in all cases: 10 µM
[1] = tested on: SN12C renal
[2] = tested on: UO-31 renal
[3] = tested on: ACHN renal
[4] = tested on: CAKI-1 renal
[5] = tested on: A498 renal
[6] = tested on: MOLT-4 leukemia
[7] = tested on: SR leukemia
[8] = tested on: RPMI-8226 leukemia
[9] = tested on: OVCAR-8 ovarian
[10] = tested on: OVCAR-5 ovarian
[11] = tested on: SK-OV-3 ovarian
[12] = tested on: IGROV1 ovarian
[13] = tested on: OVCAR-3 ovarian
[14] = tested on: HS 578T breast
[15] = tested on: NCI/ADR-RES ovarian
[16] = tested on: T-47D breast
[17] = tested on: CCRF-CEM leukemia
[18] = tested on: OVCAR-4 ovarian

Compound	growth [1]	growth [2]	growth [3]	growth [4]	growth [5]	growth [6]	growth [7]	growth [8]	growth [9]	growth [10] [%]	growth [11]	growth [12]	growth [13]	growth [14]	growth [15]	growth [16]	growth [17]	growth [18]
CN1CCC2(CC1)NC(=O)c1c(c3ccc(Cl)c(Cl)c3n1C)C2C#N (centres undefined)	64.3%	61.7%	73.9%	-26.4% (active)	59.8%	64.1%	39.4%	80.4%	80.8%	67.7	86.1%	73.4%	76%	71.1%	82.4%	81.3%	–	–
CCOC(=O)C1(CC(C)C)CCOC1=O (centres undefined)	94.7%	90.1%	98.2%	92.4%	107%	100%	104%	95.6%	93.8%	97	101%	119%	104%	110%	–	99%	92.2%	95.5%
O=C1NC(=O)c2ncccc21	105%	104%	110%	96.4%	110%	106%	111%	99.3%	100%	107	101%	107%	113%	124%	106%	102%	99.1%	113%
CSc1nn(-c2ccccc2)c2ncnc(Oc3ccccc3)c12	86.2%	7.79% (active)	106%	88.7%	138%	97.3%	84%	84.5%	99%	96.2	–	87.4%	91.2%	148%	96.6%	87.7%	89.6%	86.9%
Clc1ccc(Nc2ccnc(NCCNc3ccnc4cc(Cl)ccc34)n2)cc1	48%	-26.3% (active)	-7.16% (active)	-7.16% (active)	17.9%	-28% (active)	-22.3% (active)	-48.9% (active)	16.9%	61.4	60%	-8.25% (active)	57.8%	-25% (active)	–	-60.2% (active)	1.25% (active)	24.9%
COc1cc(Cl)cc(-c2nn(-c3cccc(NC(=O)Nc4ccc(Cl)c(Cl)c4)c3)cc2-c2ccncc2)c1	15.5%	0.635% (active)	9.65% (active)	7.49% (active)	-9.54% (active)	-16.1% (active)	-18.5% (active)	-4.44% (active)	1.93% (active)	37.8	14.2%	36.7%	4.12% (active)	28.5%	–	18.6%	5.73% (active)	13.3%
O=c1[nH]c(-c2ccc(Cl)cc2)nc2sc3c(c12)CCCC3	52.5%	78.8%	53.3%	13.4%	86.6%	49.4%	0.705% (active)	96.7%	68%	103	92%	82.1%	101%	104%	81.8%	64.4%	12.3%	86.2%
CC(=O)c1nc2ccccc2n1CCNC(N)=O	89.6%	78.8%	91.3%	105%	78.8%	77.2%	43.5%	32%	85.1%	97.5	91.5%	88.9%	82.7%	68.9%	–	67.8%	68.3%	93.1%
Cc1cc(=O)n2nnc3c4ccccc4ccc3n12	37.2%	46.8%	78.1%	67.8%	108%	–	9.54% (active)	8.01% (active)	27.3%	88.5	53.6%	61.8%	40.4%	104%	68.4%	47.6%	23.4%	49.3%
Cc1ccc(-c2n[nH]c(=O)c3noc(-c4ccc(C)cc4)c23)cc1	47%	20.3%	33.9%	16.9%	13.8%	44.2%	10.2%	11.8%	43.3%	66.2	21.4%	53.5%	-13.3% (active)	21.9%	32.5%	28.6%	17.5%	59.4%
FC(F)(F)c1ccc(-c2cnc(-n3cc(COCCN4CCCCC4)nn3)nc2NC2CCCCCC2)cc1	60.4%	-6.86% (active)	35.7%	46.6%	66%	-24.1% (active)	-37.4% (active)	-29.1% (active)	54.7%	67.9	56.8%	36.7%	37.1%	61.3%	70.6%	30.5%	-5.93% (active)	39.9%
Nc1nc(-c2ccccc2Cl)cc(-c2ccc(Cl)cc2Cl)n1	79.6%	62.5%	86%	68%	53.7%	52.6%	25.4%	35.2%	71.2%	96.2	93%	74.7%	85.2%	61.9%	79.8%	63.7%	57.5%	79.6%
COc1cc(C(=O)/C=C/c2cc(-c3cc(OC)c(OC)c(OC)c3)n[nH]2)cc(OC)c1OC	2.09% (active)	-77.2% (active)	-25.8% (active)	8.9% (active)	29.2%	7.64% (active)	-7.98% (active)	-46.1% (active)	8.1% (active)	44.9	–	-20% (active)	7.64% (active)	62.4%	34.6%	-26.1% (active)	-23.8% (active)	34.2%
O=C(Nc1ccc(CO)cc1)c1ccccc1Nc1ccnc(C(F)(F)F)c1	95.6%	81.5%	103%	95.8%	95.7%	98.4%	82.9%	89%	98.3%	104	101%	101%	110%	93.7%	102%	86.9%	89.7%	98.2%
CC(=O)c1nc2ccccc2n1CCN1CCN(C)CC1	46.7%	53.1%	78%	94.1%	36.6%	49.9%	6.52% (active)	3.09% (active)	34.8%	53.7	27.4%	39.3%	4.3% (active)	48.3%	97%	33.4%	3.66% (active)	64.6%
COc1ccc(C(=O)/C=C/c2cc(-c3cc(OC)c(OC)c(OC)c3)n[nH]2)cc1	25.1%	5.28% (active)	58.6%	4.76% (active)	62.2%	3.23% (active)	-39.7% (active)	-38.8% (active)	16.1%	47.8	25.7%	43.2%	11.1%	71.3%	25.9%	13.6%	-35.9% (active)	45.6%

Compound	growth [1]	growth [2]	growth [3]	growth [4]	growth [5]	growth [6]	growth [7]	growth [8]	growth [9]	growth [10] [%]	growth [11]	growth [12]	growth [13]	growth [14]	growth [15]	growth [16]	growth [17]	growth [18]
C(CCCC1=NCCO1)CCCC1=NCCO1	102%	90.9%	105%	103%	101%	105%	–	89.4%	106%	–	105%	114%	99.9%	99.3%	104%	109%	104%	109%
COc1cc(-c2cc(/C=C/C(=O)c3ccc(Cl)c(Cl)c3)[nH]n2)cc(OC)c1OC	64.3%	54.1%	81.5%	82.9%	70.6%	54.4%	-6.68% (active)	-20.3% (active)	77.8%	81.9	97.3%	108%	86.5%	90.1%	75.1%	37%	3% (active)	77.4%
COc1ccc2c(c1)N(CCO)C1=C(C(=O)OC1)C2c1cc(OC)c(OC)c(OC)c1 (centres undefined)	26%	15.2%	32.8%	6.97% (active)	-12.2% (active)	19.3%	23.5%	18.7%	7.94% (active)	–	20.6%	9.98% (active)	-53.2% (active)	-6.85% (active)	-14.7% (active)	71.9%	11.6%	51%
CCC(=O)N1C/C(=C/c2ccc(OC)cc2)C(=O)/C(=C/c2ccc(OC)cc2)C1	27.4%	-7.25% (active)	28.4%	13.1%	83.5%	11%	–	-15.8% (active)	10.7%	–	40.8%	41.8%	-6.54% (active)	9.81% (active)	25%	57%	-5.27% (active)	58.3%
C=C1c2c(C)nn(-c3ccc(OC)cc3)c2N(C)C23C[C@@H]1C1(C)c4c(C)nn(-c5ccc(OC)cc5)c4N(C)C(C)(C[C@H]12)C3 (some centres undefined)	23.8%	16.2%	33.8%	2.18% (active)	40.2%	14.9%	3.27% (active)	4.67% (active)	31.8%	61.7	60.2%	70.8%	24%	67.4%	35%	13.4%	21.7%	28.1%
CN(CCc1ccccn1)c1ccccc1	104%	97.9%	102%	–	109%	59.9%	–	–	102%	94	112%	103%	131%	107%	105%	97.4%	-0.411% (active)	98.5%
COc1ccc(-c2nc(-c3nc4ccc(OC)cc4[nH]3)cc3c2[nH]c2ccccc23)cc1	20.7%	8.19% (active)	31.9%	0.0135% (active)	46.3%	47.3%	33.6%	-28.2% (active)	17.5%	90	99.2%	21.1%	51.9%	18.8%	–	25.5%	11%	52.8%
COc1cc(-c2cc(-c3cc4c([nH]c5ccccc54)c(-c4cc(OC)c(OC)c(OC)c4)n3)cc(-c3ccccc3)n2)cc(OC)c1OC	54.6%	36.9%	62.8%	32.9%	54.5%	18.5%	16.7%	46%	70.2%	88.6	90.7%	74.6%	72.3%	52.5%	42%	43.3%	37.9%	58.6%
Cn1c(N)c(N=Nc2ccc(S(=O)(=O)Nc3nccs3)cc2)c(=O)n(C)c1=O	97%	68.6%	102%	95.4%	96.9%	92.6%	95.2%	100%	100%	115	103%	91.2%	103%	106%	96%	-10.2% (active)	95.8%	106%
Nc1c(C(=O)Nc2cccc(F)c2)sc2nc3c(cc12)C(=O)CCC3	37.4%	56.1%	53.6%	28%	-12.1% (active)	66.3%	16.1%	43.1%	63.9%	38.2	–	44.1%	-3.4% (active)	29.3%	13.3%	42.6%	17.9%	57.8%
COc1cc(-c2cc(/C=C/C(=O)c3ccc4c(c3)OCO4)[nH]n2)cc(OC)c1OC	63.9%	38.7%	84.6%	59.7%	73.7%	52.7%	-15.1% (active)	-11.6% (active)	76.6%	–	99.2%	98.5%	77.7%	86.6%	78.5%	40%	0.141% (active)	76.6%
COc1cc(-c2nc(-c3nnc(-c4ccc(F)c(Cl)c4)o3)c3ccccn23)cc(OC)c1OC	43.9%	29.5%	–	58%	40.6%	67%	42.4%	35.3%	-28.2% (active)	67.6	-4.85% (active)	72.9%	22.3%	58.6%	21%	30.4%	68.6%	-40.4% (active)
COc1cc(OC)cc(-c2cncn2-c2ccc(-c3nc4cc(OC)cc(OC)c4s3)cc2)c1	80.4%	49.5%	67.4%	29%	–	44.3%	35.5%	44.6%	80.7%	99.9	70.5%	56.1%	20.3%	50.3%	21.2%	62.8%	21.6%	–
CN(C)N=Nc1nn(C(=O)Nc2ccc(Cc3ccccc3)cc2)c2ccccc12	58.9%	41.9%	–	15.5%	82.4%	64.1%	59.8%	47.5%	48.8%	71	102%	84.8%	45.7%	100%	46.6%	24.3%	64.8%	52.1%
COc1ccc2c(c1)O/C(=C\c1ccc([N+](=O)[O-])s1)C2=O	41.6%	24%	25.4%	44.2%	85.1%	10.7%	12.1%	1.62% (active)	0.767% (active)	61.4	60.2%	-29.4% (active)	-30.5% (active)	18.3%	54.5%	16%	10.1%	-32.2% (active)
